Test results: PubChem BioAssay (NCI)
The panel holds about 83,000 compounds, 20% with a hit somewhere; the sample as a whole holds those more often.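 Activity criterion: percent growth below 10, measured after cells in 96-well plates were exposed to a single compound concentration for 48 hours.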 Calls of active or inactive are those of the source.

Columns and labels:
Test in all cases: NCI-60 one-dose screen, 48 h (100 = growth as untreated, 0 = no growth, -100 = all killed)
Conditions in all cases: 10 µM unless noted
DU-145 prostate = tested on: DU-145 prostate
K-562 leukemia = tested on: K-562 leukemia
MALME-3M melanoma = tested on: MALME-3M melanoma
MDA-MB-231 breast = tested on: MDA-MB-231 breast
RXF 393 renal = tested on: RXF 393 renal
SF-268 CNS = tested on: SF-268 CNS
SF-295 CNS = tested on: SF-295 CNS
SF-539 CNS = tested on: SF-539 CNS
UACC-257 melanoma = tested on: UACC-257 melanoma
M14 melanoma = tested on: M14 melanoma

Measured: growth

COc1ccc(C(O)c2cc3c(N)c(C(=O)Nc4cccc(Cl)c4C)sc3nc2C)cc1 (stereo not given)
inactive: MALME-3M melanoma 41.7% | RXF 393 renal 33.7% | SF-268 CNS 13.2% | SF-295 CNS 17.4% | UACC-257 melanoma 44.1%
active: DU-145 prostate 3.08% | K-562 leukemia 6.61% | MDA-MB-231 breast 1.27% | SF-539 CNS -4.61% | M14 melanoma 7.3%

c1ccc2c(c1)CCCc1nnc3nc4ccccc4n3c1-2
inactive: DU-145 prostate 39.9% | K-562 leukemia 31.4% | MALME-3M melanoma 53.5% | MDA-MB-231 breast 38.5% | RXF 393 renal 46.7% | SF-268 CNS 44.5% | SF-295 CNS 30.7% | SF-539 CNS 69.5% | UACC-257 melanoma 37.6% | M14 melanoma 28.3%

NC(=O)c1cnc(Nc2cccc(N)c2)nc1NCCCNC(=O)C1CCC1
inactive: DU-145 prostate 75.9% | K-562 leukemia 52% | MALME-3M melanoma 80.3% | MDA-MB-231 breast 50.1% | RXF 393 renal 21.4% | SF-268 CNS 76.2% | SF-295 CNS 69.3% | UACC-257 melanoma 107% | M14 melanoma 55.4%
active: SF-539 CNS 5.4%

COc1ccc(CCN(CC(=O)N(CC(N)=O)C2CCC[C@@H]2OCc2ccccc2)C(=O)CN(C(=O)CN(CCc2ccc(Cl)cc2)C(=O)CN(C(=O)CN(C)Cc2ccccc2F)[C@H](C)C2CCCCC2)[C@H](C)C2CCCCC2)cc1OC (stereo not given in full)
active: RXF 393 renal -10% | SF-295 CNS -0.412% | UACC-257 melanoma -5.66%
inactive: DU-145 prostate 43.7% | K-562 leukemia 10.4% | MALME-3M melanoma 51.7% | MDA-MB-231 breast 29.7% | SF-268 CNS 26.5% | SF-539 CNS 33.7% | M14 melanoma 19.3%

C#CC#CC#CC#CC#CC#CC#CC#CCC1OC[C@H](COC(=O)O[C@@H](C(=O)O[C@H]2C[C@@]3(O)[C@@H](OC(=O)c4ccccc4)[C@@H]4[C@]5(OC(C)=O)CO[C@@H]5C[C@H](O)[C@@]4(C)C(=O)[C@H](OC(C)=O)C(=C2C)C3(C)C)[C@@H](NC(=O)c2ccccc2)c2ccccc2)O1 (stereo not given in full)
active: RXF 393 renal -2.06% | SF-539 CNS 8.47% | M14 melanoma 1.84%
inactive: DU-145 prostate 17.3% | K-562 leukemia 15.5% | MALME-3M melanoma 47.2% | MDA-MB-231 breast 35.3% | SF-268 CNS 45.9% | SF-295 CNS 15.2% | UACC-257 melanoma 64.9%

Cc1cccc(Oc2ccc(Nc3ncnc4ccc(NC(=O)CN5CCN(C)CC5)cc34)cc2Cl)c1
active: K-562 leukemia -6.17% | MALME-3M melanoma -72.6% | MDA-MB-231 breast -47.2% | RXF 393 renal -65.6% | SF-539 CNS -77.1% | UACC-257 melanoma -66.4% | M14 melanoma -72.7%
inactive: DU-145 prostate 33.2% | SF-268 CNS 42% | SF-295 CNS 63.9%

C=C1C(=O)O[C@H]2[C@H]1CC/C(COC(=O)/C=C\C(=O)NCc1ccc(Cn3c(=O)sn(CCCCC)c3=O)cc1)=C\CC[C@@]1(C)O[C@@H]21
inactive: DU-145 prostate 49.2% | K-562 leukemia 12.6% | MALME-3M melanoma 52.4% | MDA-MB-231 breast 71.4% | RXF 393 renal 74.9% | SF-268 CNS 92.5% | SF-295 CNS 101% | SF-539 CNS 78.7% | UACC-257 melanoma 75.8% | M14 melanoma 43.9%

CC1(C)CC[C@]2(C(=O)N[C@H](CO)Cc3ccccc3)CC[C@]3(C)C(=CC[C@@H]4[C@@]5(C)CCCNC(C)(C)[C@@H]5CC[C@]43C)[C@@H]2C1
active: K-562 leukemia 1.94%
inactive: DU-145 prostate 93.7% | MALME-3M melanoma 106% | MDA-MB-231 breast 70.1% | RXF 393 renal 78.4% | SF-268 CNS 85.7% | SF-295 CNS 102% | SF-539 CNS 90.4% | UACC-257 melanoma 106% | M14 melanoma 71.4%

CC(C)N1C(=O)/C(=c2\sc3n(c2=O)C2C(NN=3)N(C)C(=O)N2C)c2ccccc21 (stereo not given)
inactive: DU-145 prostate 84.3% | K-562 leukemia 27% | MALME-3M melanoma 53.2% | MDA-MB-231 breast 90.9% | RXF 393 renal 57.3% | SF-268 CNS 74.9% | SF-295 CNS 50.1% | SF-539 CNS 49.2% | UACC-257 melanoma 50% | M14 melanoma 44.9%

OCCNCCNC(Cc1ccc(Cl)cc1)c1ccccc1 (stereo not given)
inactive: DU-145 prostate 99.7% | K-562 leukemia 88.5% | MALME-3M melanoma 107% | MDA-MB-231 breast 75.7% | RXF 393 renal 84.5% | SF-268 CNS 88.8% | SF-295 CNS 92.2% | SF-539 CNS 72.9% | UACC-257 melanoma 104% | M14 melanoma 90.5%

CC1(C)CC[C@]2(CO)CC[C@]3(C)[C@H](CC[C@@H]4[C@@]5(C)CCCNC(C)(C)[C@@H]5CC[C@]43C)[C@H]2[C@H]1O
inactive: DU-145 prostate 94.5% | MALME-3M melanoma 78.5% | MDA-MB-231 breast 91% | RXF 393 renal 92% | SF-268 CNS 94.9% | SF-295 CNS 105% | SF-539 CNS 74.9% | UACC-257 melanoma 82.5% | M14 melanoma 95.1%
active: K-562 leukemia 8.95%

C=CC(=O)Nc1ccc(Oc2nccc(Nc3nnc(-c4ccc(C)cc4)s3)n2)cc1
inactive: DU-145 prostate 78.5% | K-562 leukemia 29.4% | MALME-3M melanoma 52.6% | MDA-MB-231 breast 88.4% | RXF 393 renal 88% | SF-268 CNS 77.6% | SF-295 CNS 56.9% | SF-539 CNS 83.3% | UACC-257 melanoma 86.5% | M14 melanoma 57.5%

Fc1cccc(-c2ccc3c(c2)C2(CCNCC2)CN3)c1
inactive: DU-145 prostate 105% | K-562 leukemia 92.6% | MALME-3M melanoma 109% | MDA-MB-231 breast 91.2% | RXF 393 renal 121% | SF-268 CNS 98.8% | SF-295 CNS 95.4% | SF-539 CNS 98.8% | UACC-257 melanoma 126% | M14 melanoma 109%

COc1ccc(/C=C/C(=O)c2cc(OC)c(OC)c(OC)c2)cc1OCC(=O)Nc1nc2ccc(OC(F)(F)F)cc2s1
active: DU-145 prostate -30.3% | K-562 leukemia 5.93% | MDA-MB-231 breast -16.1% | RXF 393 renal -29.7% | SF-268 CNS 9.91% | SF-295 CNS 0.996% | SF-539 CNS -58.4% | M14 melanoma 1.09%
inactive: MALME-3M melanoma 26.8% | UACC-257 melanoma 68.6%

COc1cc(/C=C/C(=O)c2ccc(-n3cc(CN4CCN(c5cc6c(cc5F)c(=O)c(C(=O)O)cn6C5CC5)CC4)nn3)cc2)ccc1O
inactive: DU-145 prostate 77.5% | K-562 leukemia 40.5% | MALME-3M melanoma 94.5% | MDA-MB-231 breast 73.6% | RXF 393 renal 70.9% | SF-268 CNS 56.4% | SF-295 CNS 80.2% | SF-539 CNS 60.1% | UACC-257 melanoma 87.7% | M14 melanoma 79%

COc1ccc(C(=O)Cn2c(C(=O)c3ccc(Cl)cc3)nc3ccccc32)cc1
inactive: DU-145 prostate 98.3% | K-562 leukemia 45.7% | MALME-3M melanoma 70.7% | MDA-MB-231 breast 65.5% | RXF 393 renal 14.2% | SF-268 CNS 66.7% | SF-295 CNS 51.8% | SF-539 CNS 91% | UACC-257 melanoma 70.8% | M14 melanoma 14.8%

N#C/C(=C\c1cn(Cc2ccccc2)c2ccccc12)C(=O)Nc1ncc(Cc2ccccc2Cl)s1
active: MALME-3M melanoma -7.28% | SF-295 CNS 8.89% | UACC-257 melanoma -38.2%
inactive: DU-145 prostate 24.3% | K-562 leukemia 26.2% | MDA-MB-231 breast 19.8% | RXF 393 renal 40.8% | SF-268 CNS 64.1% | SF-539 CNS 13.5% | M14 melanoma 38.9%

Cc1nn(-c2cc(NC3CCC(O)CC3)c3c(=O)[nH]c(CCC(F)(F)F)cc3c2)c2c1C(=O)CC(C)(C)C2 (stereo not given)
inactive: DU-145 prostate 27% | K-562 leukemia 18.5% | MALME-3M melanoma 60% | MDA-MB-231 breast 42% | RXF 393 renal 39.1% | SF-268 CNS 72% | SF-295 CNS 48.5% | SF-539 CNS 58% | UACC-257 melanoma 62.7% | M14 melanoma 32.3%

O=C(O)COc1ccc(Cl)c(Cl)c1
inactive: DU-145 prostate 126% | K-562 leukemia 109% | MALME-3M melanoma 124% | MDA-MB-231 breast 115% | RXF 393 renal 108% | SF-268 CNS 117% | SF-295 CNS 103% | SF-539 CNS 104% | UACC-257 melanoma 104% | M14 melanoma 112%

CCOC(=O)C1=C(C)/C(=C\c2[nH]c(C)c(C(=O)OCC)c2C)N=C1C
inactive: DU-145 prostate 96.2% | K-562 leukemia 106% | MALME-3M melanoma 94.6% | MDA-MB-231 breast 82.8% | RXF 393 renal 101% | SF-268 CNS 79.1% | SF-295 CNS 96.9% | SF-539 CNS 101% | UACC-257 melanoma 88.9% | M14 melanoma 95.9%

COc1cc(/C=N/Nc2ccc(Br)cc2)cc(OC)c1OC
active: K-562 leukemia 9.82%
inactive: DU-145 prostate 63.1% | MALME-3M melanoma 55.5% | MDA-MB-231 breast 47.5% | RXF 393 renal 102% | SF-268 CNS 52.5% | SF-295 CNS 60.9% | SF-539 CNS 63.5% | UACC-257 melanoma 84.6% | M14 melanoma 18.4%

COc1cc(OC)c2sc(-c3ccc(-n4cncc4-c4cc(OC)c(OC)c(OC)c4)cc3)nc2c1
active: RXF 393 renal 4.25%
inactive: DU-145 prostate 78.3% | K-562 leukemia 45.7% | MALME-3M melanoma 61.7% | MDA-MB-231 breast 54.4% | SF-268 CNS 61% | SF-295 CNS 60.6% | SF-539 CNS 62.1% | UACC-257 melanoma 59.8% | M14 melanoma 69%

O=C(NNC(=O)c1ccc(NC(=O)c2ccccn2)cc1)Nc1ccc2ccccc2c1
inactive: DU-145 prostate 110% | K-562 leukemia 106% | MALME-3M melanoma 123% | MDA-MB-231 breast 115% | RXF 393 renal 116% | SF-268 CNS 101% | SF-295 CNS 103% | SF-539 CNS 69% | UACC-257 melanoma 120% | M14 melanoma 115%

CCOC(=O)c1c(C)c2c(n1Cc1ccccc1)CSCC2=O
active: MALME-3M melanoma -16.3% [100 µM] | MDA-MB-231 breast -2.2% [100 µM] | SF-295 CNS 3.06% [100 µM] | SF-539 CNS -23.7% [100 µM] | M14 melanoma -16% [100 µM]
inactive: DU-145 prostate 30.8% [100 µM] | K-562 leukemia 18.6% [100 µM] | RXF 393 renal 17.1% [100 µM] | SF-268 CNS 21.4% [100 µM] | UACC-257 melanoma 21.9% [100 µM]

CC1=C2[C@@H](CC1)[C@]1(C)O[C@@](c3ccccc3)(C[C@H]1OC(=O)CO)[C@H]2OC(=O)/C=C/c1ccccc1
inactive: DU-145 prostate 97.8% | K-562 leukemia 70.6% | MALME-3M melanoma 88.6% | MDA-MB-231 breast 91.4% | RXF 393 renal 36.2% | SF-268 CNS 33.1% | SF-295 CNS 91% | SF-539 CNS 111% | UACC-257 melanoma 103% | M14 melanoma 96.8%
